G9a block = blocks human histone lysine methyltransferase G9a. 8.8% of 350,000 active. G9a H3K9 monomethylation, AlphaScreen, 2 h. Potency, µM (series often up to 102 µM), for inactives: at the top dose activity, negative = inhibition, most hits filed as inhibitors; note: % is set by controls: 0 for no effect and ±100 for the full control effect; nearly all actives have a fitted effect of over 75% in size
Target sequence (Q96KQ7 913-1193 limits assumed): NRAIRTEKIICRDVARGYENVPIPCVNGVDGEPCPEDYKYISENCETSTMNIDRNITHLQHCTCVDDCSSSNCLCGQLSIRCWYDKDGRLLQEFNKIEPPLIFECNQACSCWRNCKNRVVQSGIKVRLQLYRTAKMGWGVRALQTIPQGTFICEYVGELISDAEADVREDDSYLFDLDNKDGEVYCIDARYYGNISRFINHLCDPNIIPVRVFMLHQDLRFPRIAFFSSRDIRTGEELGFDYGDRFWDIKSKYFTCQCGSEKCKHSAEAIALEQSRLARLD
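Step 1: enzyme (final 20 nM) with compound, 15 min RT. Step 2: substrate peptide 500 nM and SAM 20 uM, 2 h RT. Step 3: anti-H3K9me1 antibody and AlphaScreen beads, 10 min, then plate read.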
BAZ2B block = blocks human BAZ2B; Q9UIF8; AlphaScreen BAZ2B-H3K14Ac peptide displacement; Potency, µM (series often up to 114 µM), inactives show at the highest dose activity change, negative = inhibition, most hits filed as inhibitors; 4.4% of 360,000 active; AID 504333; note: % is set by controls: 0 for no effect and ±100 for the full control effect; nearly all actives have a fitted effect of over 60% in size
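AlphaScreen displacement: compounds (up to 110uM) incubated 30 min at room temperature with a preformed 50 nM BAZ2B/50 nM biotinylated H3K14Ac peptide complex in PBS pH 7.4 with Tween-20. Donor and acceptor beads at 10 ug/mL final added, 20 min light-protected before reading.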
L3MBTL1 inh = inhibitors of human L3MBTL1; Q9Y468; AlphaScreen L3MBTL1–H3K9me1 peptide binding; Potency, µM (series often up to 57.1 µM), inactives show top-dose activity, negative = inhibition, actives largely listed as inhibitors; 0.66% of 230,000 active; AID 485360; note: % is set by controls: 0 for no effect and ±100 for the full control effect; nearly all actives have a fitted effect of over 60% in size
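AlphaScreen proximity signal between nickel-chelate acceptor and streptavidin donor beads (final 10 ug/mL) reports binding of 50 nM L3MBTL1 to 75 nM biotin-H3 K9me1 peptide; complex incubated with compounds 30 min at room temperature; cefsulodin titration as control.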
JMJD2A Tudor inh = blocks the human JMJD2A Tudor domain. O75164. AlphaScreen JMJD2A-Tudor / H3K4me3 peptide binding. Potency, µM (series often up to 114 µM), inactives show at the highest dose activity change, negative = inhibition, usual class: inhibitors. 4.4% of 390,000 active; note: % is set by controls: 0 for no effect and ±100 for the full control effect; nearly all actives have a fitted effect of over 50% in size
HP1b binding inh = inhibitors of HP1-beta chromodomain binding to methylated histone tails. 0.56% of 390,000 active. AlphaScreen HP1-beta / biotin-H3K9me3 peptide binding. Potency, µM (highest dose often 114 µM), for the others: at the top dose activity change, negative = inhibition, usual class: inhibitors. P83916; note: nearly all actives have a fitted effect of over 70% in size
Target sequence (P83916 whole entry, looked up): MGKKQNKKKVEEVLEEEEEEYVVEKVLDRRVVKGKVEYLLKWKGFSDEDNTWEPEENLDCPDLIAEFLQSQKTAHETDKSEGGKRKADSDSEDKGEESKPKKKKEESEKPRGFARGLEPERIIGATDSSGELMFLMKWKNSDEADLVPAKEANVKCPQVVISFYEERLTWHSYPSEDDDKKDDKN
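Compound inhibition of the preformed complex between 50 nM HP1-beta and 50 nM biotinylated H3K9me3 peptide was read by AlphaScreen. Buffer was PBS pH 7.4 with 0.01% Tween-20. Incubations ran 30 min at room temperature, with 10 ug/mL donor/acceptor beads.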
Active calls of the source: *; u = inconclusive; x = not tested or not shown; [ ] = another dose, or the depositor's remark. Hits are enriched below; roughly 11% of the tested compounds scored in any of these assays. Calls come from the whole dose curve; as a rule, active = well fitted inhibition curve with a large enough effect; inconclusive = small, poorly fitted or top-dose-only effect; inactive = no such curve, though single readings can be large or run the other way. Potency is the fitted concentration of half-maximal effect.

SMILES	G9a block	BAZ2B block	L3MBTL1 inh	JMJD2A Tudor inh	HP1b binding inh
CC1(C)CC2CC(C)(CN2CC(=O)C(C#N)c2ccccc2)C1 (stereo not given)	u	-11%	3%	-26%	34%
COc1cccc(CNC(=O)Cc2ccc(NC(=O)C3=C(C)OCCS3)cc2)c1	-13%	50µM*	x	u	17%
COc1cccc(CNCCNC(=O)c2ccco2)c1OC	11µM*	50µM*	x	u	-18%
Cc1ccc(S(=O)(=O)NN=Cc2ccc(N3CCOCC3)cc2)cc1[N+](=O)[O-]	x	x	-1%	-33%	12%
Cc1cc(C)nc(NNS(=O)(=O)c2ccc(Cl)cc2)n1	x	x	2%	u	-5%
CCCCc1c(C)nc2ccccc2c1SCCC(=O)O	50µM*	u	-10%	-16%	20%
O=C(CNS(=O)(=O)c1c(Cl)cccc1Cl)OCC(=O)N1CCN(c2ccccc2)CC1	56µM*	-31%	-11%	-24%	-9%
O=C(Cn1nc(Cl)nc1Cl)c1ccc([N+](=O)[O-])cc1	6%	-6%	x	-15%	24%
Cc1ccc(S(=O)(=O)CCC(=O)c2cccc([N+](=O)[O-])c2)cc1	1.4µM*	-28%	x	28µM*	45µM*
CC1(C)Cc2ccccc2C2CC(O)C(=O)N21 (stereo not given)	22µM*	-30%	-6%	89µM*	-13%
Cc1ccc(NC(=O)CN2CCN(C)CC2)cc1Br	x	50µM*	-7%	5.6µM*	u
COc1ccc(CNC(=O)Cn2nc(N3CCN(c4ccccc4)CC3)ccc2=O)c(OC)c1	-1%[59 µM]	-30%	x	-15%	18%
CC1(C)CC(=O)C2=C(C1)NC(=S)C(C#N)C21CCCCC1 (stereo not given)	0.5µM*	u	x	7.9µM*	u
Cc1cc(C)c(S(=O)(=O)N2CCOC2CNC(=O)C(=O)NCCCN2CCOCC2)c(C)c1 (stereo not given)	x	-6%	x	-13%	29%
O=C(Nc1ccccc1F)C(Cc1ccccc1)N1Cc2ccccc2C1=O (stereo not given)	-15%[59 µM]	1%	x	-8%	25%
Clc1ss/c(=N\c2ccccn2)c1Cl	1.8µM*	40µM*	6%	-11%	18%
COc1cc(NC(=S)NCCc2c[nH]c3ccccc23)c(OC)cc1Cl	45µM*	u	-23%	u	u
O=C1SCCN1N=Cc1ccc([N+](=O)[O-])o1	x	x	x	-1%	18%[57 µM]
COC(=O)[C@@H](c1ccccc1Cl)N1CCc2sccc2C1	-2%[59 µM]	x	x	x	x
CC1=C(C(=O)OC2CCCC2)C(c2ccc(F)cc2F)CC(=O)N1 (stereo not given)	-3%[59 µM]	-1%	x	-9%	34%
C/C=C\C=C/C(=O)Nc1cccc(C2=NOC3(C2)C[C@@H](C(N)=O)N(C(=O)/C=C/C=C\C)C3)c1 (stereo not given in full)	u	79µM*	x	50µM*	u
Cc1ccccc1NC(=O)CSc1nc2c(oc3ccccc32)c(=O)n1Cc1ccco1	-26%[59 µM]	2%	x	-10%	31%
COc1ccc(-c2nc3sc(CCNC(=O)c4ccc(C(C)(C)C)cc4)c(C)n3n2)cc1	7%[59 µM]	3%	x	-11%	17%
FC(F)(F)c1ccc(Cl)c(-n2c(-c3cc(-c4ccco4)[nH]n3)n[nH]c2=S)c1	16µM*	-38%	x	-30%	11%
Cc1ccccc1OCC(=O)N(Cc1ccc(C(C)C)cc1)C1CCS(=O)(=O)C1 (stereo not given)	3%[59 µM]	-13%	x	-15%	32%
SMILES	G9a block	BAZ2B block	L3MBTL1 inh	JMJD2A Tudor inh	HP1b binding inh
CCOc1ccc(OCc2ccc(C(=O)N3CCOCC3)cc2)cc1	-38%[59 µM]	-16%	-5%	-2%	21%
COC(=O)c1c(C)sc(-c2c(-c3ccc(F)cc3)[nH]c3[nH]c(=O)[nH]c(=O)c23)c1O	u	u	x	u	12%
O=c1cnnc(N/N=C/c2cccs2)[nH]1	x	79µM*	x	-28%	16%[57 µM]
O=C(Nc1ccccc1F)c1cnccn1	-33%	5%	x	5%	14%
O=C(COc1ccc(Cl)cc1[N+](=O)[O-])NC1CCCCC1	-51%	u	0%[11.4 µM]	-32%	7%
COc1cccc(N2CCN(C(=O)c3ccc4c(Cl)c5c(nc4c3)CCCC5)CC2)c1	u	u	x	u	1%
Cc1c(C(=O)Nc2nc(-c3ccccn3)cs2)oc2ccccc12	u	35µM*	u	u	u
CCOC(=O)/C(=N/Nc1ccc(OC)cc1)N1CCCc2ccccc21	22µM*	28µM*	-1%	u	71µM*
O=C(Nn1cc(C(=O)Nc2ccc(F)cc2F)c2ccccc2c1=O)c1cnccn1	0.79µM*	28µM*	x	35µM*	13%
CN(C)S(=O)(=O)c1ccc2c(c1)N(CC(=O)NCc1ccccc1)C(=O)C1CCCCN21 (stereo not given)	5%[59 µM]	-1%	x	-13%	27%[57 µM]
C#CCOCCOCCOCCNc1nc(N2CCN(C(=O)[C@H](CCC(=O)O)n3cc(C(N)[C@H](C)CC)nn3)CC2)nc(N2CCN(C(=O)[C@H](CCC(=O)O)n3cc(C(N)[C@H](C)CC)nn3)CC2)n1 (stereo not given in full)	-33%[12.7 µM]	79µM*	-2%	u	-16%
CCC(C(=O)NCCc1ccc(Cl)cc1)n1ccc2cc(S(=O)(=O)N3CCCCC3)ccc21 (stereo not given)	-26%[59 µM]	-15%	x	-8%	15%
Cc1cccc(C(=O)N2CCc3cc(CNC(=O)c4ccc(Br)o4)ccc32)c1	-32%[59 µM]	-24%	x	-29%	4%
O=C1C(NS(=O)(=O)c2ccccc2)=C(N2CCN(c3ccc(F)cc3)CC2)C(=O)c2ccccc21	5.6µM*	4µM*	u	u	10µM*
O=C(O)Cc1sc(Nc2cccc3ccccc23)nc1-c1ccccc1	-42%[12.7 µM]	u	-7%	u	-17%
Cc1cccc(-n2nnnc2SCC(=O)Nc2ccc(N3CCN(C)CC3)cc2)c1	45µM*	u	x	u	-3%
COc1ccc(-c2nc(-c3ccccc3)c(-c3ccccc3)[nH]2)cc1Br	-29%[59 µM]	-4%	x	-10%	23%
CCOc1cc(N2CCOCC2)c(OCC)cc1NC(=O)c1nn(CC)c(=O)c2ccccc12	u	50µM*	-8%	50µM*	-40%
O=S(=O)(Nc1ccccc1N1CCCCC1)c1ccccc1	46%	15%	x	71%	82%
O=[N+]([O-])c1ccc(Cl)c(/C=N/N2CCN(C3c4ccccc4-c4ccccc43)CC2)c1	27%[0.501 µM]	-35%	0%	u	-12%
C/C(=N\NC(N)=S)c1ccccc1	u	-19%	3%	-16%	-4%
O=C(Nc1cc(Cl)ccc1-n1cncn1)c1ccc(Br)o1	56µM*	0%	16%	-9%	39%
Cc1nc(N=Nc2cc(S(=O)(=O)O)c3cc([N+](=O)[O-])cc(S(=O)(=O)O)c3c2)c(COP(=O)(O)O)c(C=O)c1O	3.5µM*	x	x	x	x
